Laboratory results: PubChem BioAssay AID1117319 (Southern Research Institute, 2015)
Values joined by “and” are separate entries in the source; they are usually repeats but may differ in a detail not shown here. Equal entries are not always repeated. Out of some 260,000 compounds screened, about 1,500 (0.58%) were called active. Another 5% or so got no clear call; they are omitted.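 Rule for the calls: active = inhibition above a set limit at one or more doses, reproduced on every date tested; inconclusive = results disagree between test dates, or hit never tested in dose response; inactive = the rest.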 Not all results are given here. Potency and affinity values are given separately.

Each compound was assayed against Virion infectivity factor (Human immunodeficiency virus type 1 group M subtype B (isolate BH10)) + Virion infectivity factor (Human immunodeficiency virus type 1 group M subtype B (isolate BRU/LAI)) + Virion infectivity factor (Human immunodeficiency virus type 1 group M subtype B (isolate PCV12)) + Virion infectivity factor (Human immunodeficiency virus type 1 group M subtype B (isolate HXB2)) + DNA dC->dU-editing enzyme APOBEC-3G (Homo sapiens) (UniProt P69720+P69721+P69722+P69723+Q9HC16) (assay: HIV-1 Vif–A3G interaction blockers – biochemical, TR-FRET, GST-Vif 1-94, biotin-A3G peptide, dose response retest, primary screen (AID 1117319;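 note: Vif residues 1-94 fused to GST binding biotinylated APOBEC3G peptide 110-148; 0% = full assay without inhibitor and 100% = GST in place of GST-Vif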)). Details: TR-FRET GST-Vif / biotin-A3G peptide binding; stronger effect = higher value.

inhibition, inactive:
Cc1cccc(C(=O)NNS(=O)(=O)c2ccc(F)cc2)c1 -1.42%, O=C(N/N=C/c1cccc([N+](=O)[O-])c1)c1cccc2cc[nH]c12 -4.35%, CC1=C(C(N)=O)C(c2cccs2)n2nc(-c3cccc(C)c3)nc2N1 (configuration not stated) 10.3%, CC1=C(C(=O)Nc2ccccc2F)C(c2ccsc2)C2=C(CC(C)(C)CC2=O)N1 (configuration not stated) 0.63%, COC(=O)C1=C(C)NC2=C(C(=O)CC(c3cccs3)C2)C1c1ccsc1 (configuration not stated) 3.51%, O=C(COC(=O)c1cc(-c2cccnc2)nc2ccccc12)Nc1ccc(F)cc1F -4.09%, Cc1ccc(-c2cc(C(=O)OCC(=O)N(C)C3CCS(=O)(=O)C3)c3ccccc3n2)c(C)c1 (configuration not stated) 5.39%, Cc1cccc(C)c1NC(=O)COC(=O)c1cccnc1 0.67%, CCNC(=O)COC(=O)c1cc(-c2ccc(OC)cc2)nc2ccccc12 17.1%, O=C(COC(=O)c1cc(-c2ccco2)nc2ccccc12)NCc1ccccc1 27.6%, CCCCN(C(=O)c1cc(-c2ccco2)nc2ccccc12)c1c(N)n(CCCC)c(=O)[nH]c1=O 22.2%, CCCn1c(N)c(N(CCOC)C(=O)c2cc(-c3ccco3)nc3ccccc23)c(=O)[nH]c1=O 22.8%, CN(C(=O)COC(=O)c1cc(-c2ccc(Cl)s2)nc2ccccc12)C1CCS(=O)(=O)C1 (configuration not stated) -9.51%, COc1ccc(-c2nnc(SCC(N)=O)n2N)cc1 -2.53%, O=[N+]([O-])c1ccc(/C=N/N2CCN(c3ccncc3S(=O)(=O)N3CCCCC3)CC2)cc1 -3.38%, O=C(c1cccc2ccccc12)C1CCCN(C(=O)C2CCOCC2)C1 (configuration not stated) 3.16%, CCn1c(SCC(=O)Nc2sc3c(c2C#N)CCCC3)nnc1-c1ccco1 3.19%, COc1cccc(NC(=S)NCCc2ccccn2)c1 -0.67%, Cc1ccc(N2CC(C(=O)OCC(=O)c3c(N)n(CC(C)C)c(=O)n(C)c3=O)CC2=O)cc1 (configuration not stated) -1.07%, COC(=O)CSc1cc(C)nc(NC(C)=O)n1 3.6%, CC(C(=O)OCC(=O)Nc1ccc2c(c1)OCO2)N1C(=O)c2ccccc2C1=O (configuration not stated) 5.56%, CCN(CC)S(=O)(=O)c1cccc(C(=O)N[C@H](C(=O)OCC(N)=O)C(C)C)c1 19%, CC(C)c1ccc(C(=O)OCC(=O)c2c(N)n(C)c(=O)n(C)c2=O)cc1 2%, Clc1c(-c2ccccc2)nnn1-c1ccccc1 -12%, Cc1cc(C(=O)N2CCN(c3cccc(Cl)c3)CC2)c(C)o1 -5.08%, CCOC(=O)C1CCCN(C(=O)c2cc(-c3ccccc3)nc3ccccc23)C1 (configuration not stated) -11.1%, CCOC(=O)C1CCCN(C(=O)c2cc(-c3ccc(C)cc3)nc3ccccc23)C1 (configuration not stated) 10.1%, Cc1cc(C(=O)OCC(=O)NCc2ccc3c(c2)OCO3)c2ccccc2n1 -5.38%, O=C(OCC(=O)N1CCN(C(=O)c2ccco2)CC1)c1cc(-c2ccc(F)cc2)nc2ccccc12 -2.07% and -4.96%, O=C(COC(=O)c1ccco1)NCc1ccc2c(c1)OCO2 18.2%, O=C(OCC(=O)N1CCN(C(=O)c2ccco2)CC1)c1cc(-c2ccccc2)nc2ccccc12 -3.01%, O=C(Nc1ccc2oc(-c3cccnc3)nc2c1)c1cc2ccccc2o1 20.3%, COc1ccc(-n2nnc3c(=O)n(Cc4cc(C)ccc4C)cnc32)cc1 -0.91%, CCN(CC)CCNC(=O)c1cc([N+](=O)[O-])c(N(C)C)cc1OC 12.4%, COc1ccccc1NC(=S)NCCSc1ccc(C)cc1 9.9%, O=C1/C(=C/c2cccc(Br)c2)SC(=S)N1CCC(=O)N(CCO)c1ccccc1 -10.6%, Cc1ccc(S(=O)(=O)N2CCCCC2)cc1C(=O)NCCCN1CCOCC1 1.73%, COc1ccc(S(=O)(=O)NCC2CCC(C(=O)N3CCC4(CC3)OCCO4)CC2)cc1 (configuration not stated) 0.18% and -4.29%, Cc1cc(C)c(S(=O)(=O)NCC2CCC(C(=O)NCCCN3CCOCC3)CC2)c(C)c1 (configuration not stated) 3.66%, Cc1ccc(-n2nc3c(c2NC(=O)c2ccccc2Br)CS(=O)C3)cc1 (configuration not stated) 0.72%, O=c1[nH][nH]c(C(F)(F)F)c1/C=N/N1CCOCC1 -7.03%, C/C(=N\Nc1ccc(Cl)c(C(=O)O)c1)c1ccccn1 -6.06%, C/C(=N\Nc1ccc(Cl)c(C(=O)O)c1)c1cccs1 -4.46%, CCN1C(=O)/C(=C\c2cccs2)C(C(=O)OC)=C1C 2.01%, COC(=O)C1=C(C)N(C)C(=O)/C1=C\c1ccco1 9.7%, COC(=O)C1=C(C)N(Cc2ccco2)C(=O)/C1=C\c1ccc([N+](=O)[O-])cc1 -12.1%, COC(=O)C1=C(O)/C(=C\c2cc(C)n(-c3ccccc3F)c2C)N=C1C 25.1%, COC(=O)C1=C(C)NC(=O)/C1=C\c1cc(C)n(-c2c(C)cccc2C)c1C 22.2%, CCOc1cc(/C=C2\C(=O)N(Cc3ccco3)C(C)=C2C(=O)OC)ccc1O 24.1%, COC(=O)C1=C(C)NC(=O)/C1=C\c1ccc2c(c1)OCO2 16%, COC(=O)C1=C(C)NC(=O)/C1=C\N(C)C 5.9%, CC(Sc1ncccn1)C(=O)Nc1ccc2c(c1)OCCO2 (configuration not stated) -5.22%, Nc1cc(S(=O)(=O)Nc2ccc(Cl)cc2)ccc1N1CCOCC1 0.79%, COc1ccccc1Nc1nnc(SCC(=O)NC2CCCC2)s1 -10.8%, O=C(CCCOc1ccccc1)N1CCN(C(=O)c2ccco2)CC1 -5.18%, Cc1ccc(-c2nnc(-c3ccncc3)n2-c2ccc(C)cc2)cc1 -0.95%, C=CCN1C(=O)/C(=C\c2cccs2)C(C(=O)OC)=C1C 0.55%, COC(=O)C1=C(C)N(CC(C)C)C(=O)/C1=C\c1cccs1 2.91%, O=C(Nc1ccccc1)c1ccc(Cn2cc(C(F)(F)F)ccc2=O)cc1 -1.59%, O=S(=O)(NCc1ccccn1)c1ccc2c(c1)OCCO2 -0.75%, CCOc1ccc(C(=O)NCC(=O)NCC(c2ccco2)N2CCCCC2)cc1 (configuration not stated) -8.81%, CC[n+]1c(/C=C2\C=C(C)CC(C)C2)sc2ccccc21 (configuration not stated) 26%, CC[n+]1c(/C=C2\C=C(C)CC(C)(C)C2)sc2ccccc21 25.8%, CCCCOc1ccc(/C=c2\sc3ncnn3c2=O)cc1 6.23%, CCSc1nc2c(sc3nc(C)cc(C)c32)c(=O)[nH]1 -3.63%, CCOCCCNC(=O)C(NC(=O)C1CCC(=O)N1)c1ccc(C)cc1 (configuration not stated) 8.49%, C#CC(C)OC(=O)Nc1cnccc1C(F)(F)F (configuration not stated) 31.2%, Cc1ccc(CN2C(=O)CC(Nc3ccc(N4CCOCC4)cc3)C2=O)cc1 (configuration not stated) 4.98%, O=C(CN1C(=O)C(=O)N(C2CCCC2)C1=O)Nc1ccc(N2CCOCC2)cc1 -7.86%, O=C1CC(Nc2ccccc2)C(=O)N1c1ccc(N2CCOCC2)cc1 (configuration not stated) 29%, COc1cccc(N2C(=O)CC(Nc3ccc(N4CCOCC4)cc3)C2=O)c1 (configuration not stated) 27.7%, CC(C)CC(=O)Nc1ccc(N2CCOCC2)cc1 -0.35%, O=C1CC(Nc2ccc(N3CCOCC3)cc2)C(=O)N1c1ccccc1 (configuration not stated) 16.9%, COc1ccc(NC2CC(=O)N(C(C)C)C2=O)cc1 (configuration not stated) 1.77%, Cc1ccc(NC2CC(=O)N(c3ccc(N4CCCCC4)cc3)C2=O)cc1 (configuration not stated) 25.5%, COc1cccc(CC(NC(C)=O)C(=O)NC2CCN(S(=O)(=O)c3ccc(F)cc3)CC2)c1OC (configuration not stated) -17.6%, CCCCn1c(N)c(N(CCOC)C(=O)CCCc2nc3ccccc3c(=O)[nH]2)c(=O)[nH]c1=O -0.43%, COc1ccc(CC(=O)NCCS(=O)(=O)N2CCN(c3ccccc3OC)CC2)cc1 -3.77%, CCOc1ccc(CCNC(=O)COC(=O)Cc2c[nH]c3ccccc23)cc1OCC 2.44%, CCOCCCNCc1cccc(OC)c1 -0.48%, CN1CCN(S(=O)(=O)c2ccc(Oc3ccc(Br)cc3F)nc2)CC1 -0.65%, COc1cccc(CC(=O)OCC(=O)c2cc(OC)ccc2OC)c1 18.9%, Cc1cc(C)cc(N2CN=c3s/c(=C\c4ccco4)c(=O)n3C2)c1 3.97%, CCNC1=C(Cl)C(=O)c2ccccc2C1=O 2.59%, CC(=O)Nc1ccc(NC2=C(Cl)C(=O)c3ccccc3C2=O)cc1 11.5%, CN(C)c1ccc(NC2=C(Cl)C(=O)c3ccccc3C2=O)cc1 20.1%, O=C1C(Cl)=C(NC(=O)c2ccccc2)C(=O)C(Cl)=C1NC(=O)c1ccccc1 20.2%, CCCC(=O)Nc1ccccc1NC(=O)CCC 16.5%, O=C1C(Cl)=C(Nc2ccccc2)C(=O)c2ccccc21 -1.3%, O=C(Nc1ccc2cn[nH]c2c1)c1c(Cl)cccc1Cl 2.79%, CCC(=O)Nc1c(C)cc(C)cc1Cl 1.1%, CC(c1ccccc1)C1NC(C(=O)O)CS1 (configuration not stated) -0.34%
